From ChEMBL document CHEMBL3433997, “St. Jude Leishmania screening dataset” (2016)
“And” between values parts separate entries of the source, which are not always exact repeats. Identical values can stand only once.

Legend:
Format in all cases: functional
[1] = target: Solute carrier family 2, facilitated glucose transporter member 1 (Homo sapiens) (UniProt P11166); experiment: ST_JUDE_LEISH: Cytotoxicity at 2uM final concentration against transgenic Leishmania Mexicana promastigotes LmGLUT1 that are glucose transport deficient and complemented with the human glucose transporter GLUT1. Activity is measured by DNA content using SYBR green in vitro
Chain of Solute carrier family 2, facilitated glucose transporter member 1 (Homo sapiens) (P11166 whole entry): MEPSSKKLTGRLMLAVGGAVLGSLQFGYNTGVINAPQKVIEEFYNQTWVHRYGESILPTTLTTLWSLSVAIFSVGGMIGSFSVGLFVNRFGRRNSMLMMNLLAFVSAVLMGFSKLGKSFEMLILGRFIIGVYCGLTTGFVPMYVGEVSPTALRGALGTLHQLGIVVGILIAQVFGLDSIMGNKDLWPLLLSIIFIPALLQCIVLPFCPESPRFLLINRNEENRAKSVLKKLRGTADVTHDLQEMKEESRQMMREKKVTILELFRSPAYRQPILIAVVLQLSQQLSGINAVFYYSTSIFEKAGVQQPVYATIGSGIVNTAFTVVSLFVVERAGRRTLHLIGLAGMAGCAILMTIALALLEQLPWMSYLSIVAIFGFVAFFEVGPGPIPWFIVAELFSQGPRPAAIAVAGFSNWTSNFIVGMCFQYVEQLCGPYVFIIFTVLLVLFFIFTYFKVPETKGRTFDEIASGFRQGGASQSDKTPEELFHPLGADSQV

[2] = target: Hexose transporter 1 (Plasmodium falciparum) (UniProt O97467); experiment: ST_JUDE_LEISH: Cytotoxicity at 2uM final concentration against transgenic Leishmania Mexicana promastigotes LmPfHT that are glucose transport deficient and complemented with the Plasmodium falciparum hexose transporter. Activity is measured by DNA content using SYBR green in vitro
[3] = target: Glucose transporter (Leishmania mexicana) (UniProt O61059); experiment: ST_JUDE_LEISH: Cytotoxicity at 2uM final concentration against transgenic Leishmania Mexicana promastigotes LmGT2 that are glucose transport deficient and complemented with the L. Mexicana glucose transporter 2. Activity is measured by DNA content using SYBR green in vitro

SMILES | inhibition [1] | inhibition [2] | inhibition [3]
CCCN(CC(=O)NCCc1ccccc1)c1ccc(C#N)c2ccccc12 | 2.23% | 1.5% | 1.66%
CC[C@H]1CN2CC[C@@H]1C[C@H]2[C@H](O)c1ccnc2ccc(Cl)cc12 | 2.97% | 3.95% | 3.25%
O=C(c1ccccc1)C1CC1CN1CC=C(c2c[nH]c3ccccc23)CC1 (stereo not given) | 2.08% | 0.92% | 8.35%
CC[C@H]1CN2CC[C@H]1C[C@@H]2[C@@H](O)c1cc(Cl)nc2ccc(OC)cc12 | 11% | 8.14% | 8.37%
OC(CNC1CCCCC1)c1ccc(Cl)c(Cl)c1 (stereo not given) | -1.03% | -0.96% | -0.95%
CCOC(=O)c1c(C)n(C2CCCCC2)c2cc(Br)c(O)cc12 | -0.53% | -0.38% | -0.74%
CC(=O)C1(c2ccccc2)CCN(CCC(NC(=O)c2cc(C(F)(F)F)cc(C(F)(F)F)c2)c2ccc(Cl)c(Cl)c2)CC1 (stereo not given) | -0.39% | 0.71% | 5.98%
O=C(NC1CCC(CN2CCC(c3c[nH]c4ccccc34)CC2)CC1)c1cc(-c2cccc(Cl)c2)n(-c2ccc(Cl)cc2Cl)n1 (stereo not given) | 1.34% | -0.46% | 0.47%
COc1ccc(CCNCc2ccc3nc(N)cc(C)c3c2)cc1 | -3.73% | -2.84% | -2.66%
CC1=CC(=O)[C@@H](O)[C@]2(C)[C@H]3[C@@]4(O)OC[C@@]35[C@@H](C[C@@H]12)OC(=O)C[C@H]5[C@@H](C)[C@H]4O | 7.27% | 2.51% | 0.79%
CCOC(=O)CCCN1C(=O)CN=C(c2ccccc2)c2cc(Cl)ccc21 | -1.02% | 0.13% | 3.48%
O=C(NCC(=O)N1CCC[C@H]1C(=O)O)[C@@H](Cc1ccccc1)NC(=O)[C@@H]1CCCN1C(=O)CCCc1ccc(O)cc1 | – | -1.36% | -1.68%
Clc1ccc2nccc(N3CCC(CN4CCC(c5c[nH]c6ccccc56)CC4)CC3)c2c1 | 0.88% | 0.94% | 2.61%
Cc1ccc(CC(C)NCC(O)c2cccc(Cl)c2)cc1F (stereo not given) | 9.84% | 9.76% | 9.69%
CC(=O)C1(c2ccccc2)CCN(CCC2(c3ccc(Cl)c(Cl)c3)CN(C(=O)CC(C)C)CCO2)CC1 (stereo not given) | -0.51% | 0.43% | -2.67%
O=C(/C=C/c1ccc(Cl)cc1)NC1CCC(CN2CCC(c3c[nH]c4ccccc34)CC2)CC1 (stereo not given) | 0.07% and -1.03% | 0.24% and -2.23% | -1.22% and 2.14%

SMILES | inhibition [1] | inhibition [2] | inhibition [3]
O=C(NC1CCN(CC2(c3ccc(Cl)cc3)CCC2)CC1)c1cscn1 | 1.16% | -2.56% | 0.83%
CC(Cc1ccc(OCCOc2ccccc2)cc1)NCC(O)c1cccc(C(F)(F)F)c1 (stereo not given) | 1.79% | 3.83% | 4.17%
COC(=O)c1ccc(CC(C)NCC(O)c2cccc(Oc3cccc(C(F)(F)F)c3)c2)cc1 (stereo not given) | 8.83% | 6.86% | 6.56%
CC(=O)C1(c2ccccc2)CCN(CCC2(c3ccc(Cl)c(Cl)c3)CN(C(=O)C3CCCCC3)CCO2)CC1 (stereo not given) | 4.85% | 2.27% | 3.92%
CC(=O)N(Cc1ccccc1-c1cccc(CNCc2ccc3c(c2)OCO3)c1)C1CCN(Cc2ccccc2)CC1 | 3.8% | 5.58% | 3.79%
COC(=O)c1ccc(CC(C)NCC(O)c2cccc(C(F)(F)F)c2)cc1F (stereo not given) | 2.16% | 2.23% | 2.51%
O=C(/C=C/c1ccc(Cl)c(Cl)c1)N1CCC(CN2CCC(c3c(-c4ccccc4)[nH]c4ccccc34)CC2)CC1 | -1.32% | 1.74% | 0.62%
COC(=O)c1ccc(CC(C)NCC(O)c2cccc3ccccc23)cc1 (stereo not given) | 4.9% | 3.26% | 2.22%
CC[C@H]1CN2CC[C@H]1C[C@H]2[C@H](O)c1cc(N2CCC3CCCCC3C2)nc2ccc(OC)cc12 (stereo not given in full) | 3.3% | 4.42% | 3.38%
Cc1c(C)c2c(c(C)c1O)CC[C@](C)(C(=O)N1CCC(CN3CCC(c4c[nH]c5ccccc45)CC3)CC1)O2 | 3.34% | 4.94% | 0.9%
C/C=C1\CN2CC[C@H]1C[C@H]2[C@H](O)c1ccnc2ccc(O)cc12 | -0.15% | -0.16% | 0.93%
COc1ccc(CN2CCN(CCOC(c3ccccc3)c3ccccc3)CC2)c(O)c1 | 3.13% | 2.42% | 0.74%
S=C(NCCc1ccc(Cl)cc1)N1CCC(CN2CCC(c3c[nH]c4ccccc34)CC2)CC1 | 3.04% | 1.73% | 1.67%
CCOC(C(=O)OCCN(C(C)C)C(C)C)(c1ccccc1)c1ccccc1 | -0.14% | 0.41% | -0.37%
CC(Cc1ccc(OCCCCOc2ccccc2)cc1)NCCC1CCCN1C (stereo not given) | 103% | 97.7% | 103%
CCCCCCCN1C2CCC1CC(CCOc1ccnc3ccc(OC)cc13)C2 (stereo not given) | 11.4% | 8.68% | 11%
